The supplement of paper PMC10981050
Values joined by “and” are separate entries in the source; they are usually repeats but may differ in a detail not shown here. Equal values may be shown once. Where a name gives a salt, the structure may show the parent alone.

Assays:
Test in all cases: cell viability relative to vehicle control; higher = less cytotoxic
Details in all cases: 10 µM
K562 = tested on: K562
Summary of the method: (§1)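 CRISPR-edited mutant clones and isogenic wild-type clones from four leukaemia lines were screened against Selleck bioactive, kinase and epigenetic probe libraries, with identity-inconsistent compounds excluded. Each compound was acoustically dispensed at a single 10 µM dose into 384-well plates holding 2000 cells in 50 µL medium per well. After 48 h the supernatant was removed and CellTiter-Glo luminescence was read. Viability was expressed as percent of the on-plate vehicle control and analysed in Genedata Screener.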

MARIMO = tested on: MARIMO
Summary of the method: as §1

MOLM14 = tested on: MOLM14
Summary of the method: as §1

OCI-AML2 = tested on: OCI-AML2
Summary of the method: as §1

Compound | cell viability (K562; SRSF2 genotype: SRSF2 P95H/wt) | cell viability (K562; SRSF2 genotype: SRSF2 wt/wt) [%] | cell viability (MARIMO; SRSF2 genotype: SRSF2 P95H/wt) [%] | cell viability (MARIMO; SRSF2 genotype: SRSF2 wt/wt) [%] | cell viability (MOLM14; SRSF2 genotype: SRSF2 P95H/wt) [%] | cell viability (MOLM14; SRSF2 genotype: SRSF2 wt/wt) [%] | cell viability (OCI-AML2; SRSF2 genotype: P95H/wt) [%] | cell viability (OCI-AML2; SRSF2 genotype: wt/wt) [%]
O=C(O)CCC(=O)O [Succinic acid] | 90.3% and 88.2% | 88 | 83.8 | 96.1 | 93.1 | 93.6 | 85.1 | 97.5
Cc1cc2c(s1)Nc1ccccc1N=C2N1CCN(C)CC1 [Olanzapine (Zyprexa)] | 95.8% and 89.5% | 90.7 | 92.5 | 102 | 93.8 | 95.8 | 81.7 | 92.2
O=C(Nc1cccc(Nc2ncc(Br)c(NCCc3cnc[nH]3)n2)c1)N1CCCC1 | 46.5% and 64.2% | 47.1 | 49.8 | 45.4 | 5.3 | 3.38 | 4.66 | 10.9
O=C(NS(=O)(=O)c1ccc(Br)s1)c1ccc(Cl)cc1Cl | 92.9% and 102% | 103 | 97 | 98.4 | 61.8 | 83.3 | 73.9 | 87.6
CN(C)Cc1ccc(-c2nc3cccc4c3n2CCNC4=O)cc1 | 108% and 106% | 110 | 76.7 | 78.9 | 65.5 | 34.3 | 55.2 | 67.9
Cc1cc(CS(=O)(=O)c2ccccc2)cc(OCc2ccc(CN3CCC[C@@H]3CO)cc2)c1 | 98.9% and 101% | 95.6 | 98.9 | 103 | 96.5 | 104 | 98.7 | 92.6
O=c1c(-c2ccc(O)cc2)coc2c([C@@H]3O[C@H](CO)[C@@H](O)[C@H](O)[C@H]3O)c(O)ccc12 [Puerarin (Kakonein)] | 109% and 101% | 97.2 | 98.6 | 101 | 102 | 102 | 96.4 | 102
O=C(Nc1ccc(-c2ccnc(Nc3ccc(N4CCOCC4)cc3)n2)cc1)C1CCCN1 (stereo unspecified) | 89.5% and 97.2% | 89.5 | 72.2 | 73.5 | 35.5 | 22.4 | 43.1 | 39.2
OC1COC(O)C(O)C1O (stereo not drawn) [L(+)-Arabinose] | 102% and 92.9% | 96.7 | 108 | 112 | 95.5 | 101 | 87.3 | 113
C[C@H](NC(=O)CCc1nc2ccccc2c(=O)[nH]1)c1ccccc1 | 103% | 108 | 106 | 100 | 105 | 100 | 105 | 121
COc1nc(C)cnc1NS(=O)(=O)c1cccnc1-c1ccc(-c2nnco2)cc1 [Zibotentan (ZD4054)] | 98.4% and 103% | 98.4 | 99 | 97.6 | 100 | 97.5 | 102 | 105
CCCc1cc2c(N3CCN(C4=NCC(C)(C)S4)CC3)ncnc2s1 [MI-2 (Menin-MLL inhibitor)] | 73.4% and 74.9% | 71.4 | 62.1 | 57.1 | 76.2 | 84.1 | 45.1 | 53.3
COc1ccc(/C=C/c2cc(O)cc(O)c2)cc1O [Rhapontigenin] | 95.7% and 103% | 105 | 101 | 97.9 | 119 | 109 | 94.2 | 86.2
CC(C)NC[C@@H](C(=O)N1CCN(c2ncnc3c2[C@H](C)C[C@H]3O)CC1)c1ccc(Cl)cc1 [Ipatasertib (GDC-0068)] | 90.8% and 87.6% | 86.3 | 80.8 | 80 | 51.1 | 56.6 | 72.1 | 81.2
COc1ccc2cc(-c3nc(-c4ccc([S+](C)[O-])cc4)[nH]c3-c3ccncc3)ccc2c1 (stereo unspecified) [Tie2 kinase inhibitor] | 79% and 60.2% | 93.8 | 88.6 | 95.9 | 101 | 94.6 | 78.5 | 84.3
COc1cc(/C=C/C(=O)N2CCN(CC(=O)N3CCCC3)CC2)cc(OC)c1OC [Cinepazide maleate] | 102% and 105% | 99.2 | 99.5 | 106 | 106 | 105 | 106 | 108
CN1C(=O)[C@@H](NC(=O)c2cc(Cc3ccccc3)on2)COc2ccccc21 | 105% and 100% | 105 | 98.9 | 102 | 110 | 110 | 99.6 | 99.8
O=c1oc2cc(O)ccc2c2ccc(O)cc12 [S5312 Urolithin A.cdx] | 98.3% and 101% | 106 | 99.9 | 98.3 | 97.4 | 105 | 89 | 94.5
N[C@@H](Cc1cc(I)c(Oc2cc(I)c(O)c(I)c2)c(I)c1)C(=O)O [L-Thyroxine] | 87.7% and 96.4% | 101 | 106 | 114 | 98.8 | 106 | 102 | 114
NC(=O)CCCSc1nc(N)nc(-c2c(Cl)cc3c4c(cccc24)COC3)n1 | 18.9% and 27.3% | 22.6 | 29.3 | 24.6 | 2.36 | 2.58 | 16.6 | 19.6
N#Cc1ccc(C(c2ccc(C#N)cc2)n2cncn2)cc1 [Letrozole] | 95.7% and 97.2% | 91.9 | 91.9 | 94 | 96.8 | 92.3 | 87.5 | 90.1

Compound | cell viability (K562; SRSF2 genotype: SRSF2 P95H/wt) | cell viability (K562; SRSF2 genotype: SRSF2 wt/wt) [%] | cell viability (MARIMO; SRSF2 genotype: SRSF2 P95H/wt) [%] | cell viability (MARIMO; SRSF2 genotype: SRSF2 wt/wt) [%] | cell viability (MOLM14; SRSF2 genotype: SRSF2 P95H/wt) [%] | cell viability (MOLM14; SRSF2 genotype: SRSF2 wt/wt) [%] | cell viability (OCI-AML2; SRSF2 genotype: P95H/wt) [%] | cell viability (OCI-AML2; SRSF2 genotype: wt/wt) [%]
c1ccc(NCc2ccc(CNc3ccccn3)cc2)nc1 | 91.8% and 94.5% | 85 | 89 | 91.9 | 87.2 | 92.9 | 78.6 | 84.2
CC(C)(O)C1CCC(C)(C2C(O)CC3(C)C4CC(O)C5C(C)(C)C(O)CCC56CC46CCC23C)O1 (stereo unspecified) [Cyclogalegenol] | 93.6% and 88.3% | 89.8 | 93.5 | 104 | 94 | 95.7 | 97.4 | 103
CCCCCCC=CCCCCCCCc1cccc(O)c1C(=O)O [Ginkgolic Acid] | 103% and 101% | 104 | 108 | 110 | 109 | 107 | 100 | 106
CCCCC1OC(=O)c2ccccc21 (stereo unspecified) [3-n-Butylphathlide] | 93.7% and 104% | 91.5 | 91.9 | 104 | 99.8 | 96.7 | 90.6 | 94.2
C/C=C(\C)C(=O)OC1c2c(ccc3ccc(=O)oc23)OC(C)(C)C1OC(=O)/C(C)=C/C (stereo unspecified) [Paeruptorin B] | 92.7% and 97.1% | 89.7 | 86.9 | 96.3 | 89.7 | 92.3 | 93.8 | 103
OC[C@H]1O[C@H](O[C@H]2[C@H](O)[C@@H](O)C(O)O[C@@H]2CO)[C@H](O)[C@@H](O)[C@@H]1O (mixture of isomers) [Maltose] | 96.1% and 91.6% | 99.6 | 102 | 102 | 98.9 | 98.9 | 96.6 | 104
N=C1S/C(=C\c2ccc(-c3ccc4c(c3)C(=O)NC4=O)o2)C(=O)N1c1ccc(Br)cc1 [Bioymifi] | 95.1% and 88.2% | 87.4 | 99 | 101 | 90.1 | 93.1 | 96.6 | 93.1
Cc1c(C)c2c(c(C)c1OC(=O)CCC(=O)OCCOCCOCCO)CCC(C)(CCCC(C)CCCC(C)CCCC(C)C)O2 (stereo unspecified) [Tocofersolan] | 78.2% and 80.7% | 92.4 | 80.3 | 63.5 | 87.2 | 97.2 | 59.5 | 77.4
N#C/C(=C(/N)Sc1ccc(N)cc1)c1ccccc1C(F)(F)F | 85.3% and 90.9% | 85.1 | 54 | 46.4 | 82.4 | 91.5 | 67.7 | 61.3
Cc1ccc(Cl)c(Nc2ccccc2C(=O)O)c1Cl [Meclofenamate sodium] | 97.7% and 99.9% | 96.9 | 97.2 | 96.4 | 96.8 | 98.5 | 105 | 99.4
CN(C)CCOc1ccc(-c2nc(-c3ccncc3)c(-c3ccc4c(c3)CC/C4=N\O)[nH]2)cc1 | 1.3% and 2.07% | 0.83 | 11.5 | 4.32 | 30.2 | 49.3 | 6.47 | 15.8
O=C(O)CCn1c2c(c3ccccc31)C[C@H](NS(=O)(=O)c1ccc(F)cc1)CC2 [Ramatroban] | 100% and 101% | 105 | 106 | 108 | 102 | 104 | 101 | 103
O=c1[nH]c2ccccc2n1CCN1CCN(c2cccc(C(F)(F)F)c2)CC1 [Flibanserin] | 89.2% and 98.9% | 91.8 | 96.9 | 110 | 101 | 102 | 91 | 108
COc1ccc(CCc2cc(OC)c(OC)c(OC)c2)cc1O [Erianin] | 10.3% and 30.2% | 25.3 | 6.09 | 6.67 | 1.16 | 1.16 | 1.03 | 2.9
CC[C@@H]1/C=C(\C)C[C@H](C)C[C@H](OC)[C@H]2O[C@@](O)(C(=O)C(=O)N3CCCC[C@H]3C(=O)O[C@H](/C(C)=C/[C@@H]3CC[C@H](Cl)[C@H](OC)C3)[C@H](C)[C@@H](O)CC1=O)[C@H](C)C[C@@H]2OC [Pimecrolimus] | 66% and 70.4% | 64.5 | 80.5 | 70.7 | 65.7 | 67.3 | 58.1 | 57.8
CN(C)C(=O)[C@H](O)[C@H](Cc1ccccc1)NC(=O)c1cc2cc(Cl)ccc2[nH]1 | 92.2% and 98.4% | 98 | 95.3 | 98.2 | 88.9 | 104 | 90 | 84.7
c1ccc2c(c1)CCCC2C1=NCCN1 (stereo unspecified) [Tetrahydrozoline HCl] | 101% and 92.1% | 92.9 | 92.1 | 97.2 | 79.5 | 90.7 | 87.8 | 93.8
COc1cc2nccc(Oc3ccc(NC(=O)c4cn(C(C)C)c(=O)n(-c5ccc(F)cc5)c4=O)cc3F)c2cc1OC | 30.1% and 27.1% | 48.2 | 102 | 102 | 27.7 | 43.7 | 70.4 | 80.4
Cc1cc(-n2c(=O)[nH]c(=O)n(C)c2=O)ccc1Oc1ccc(SC(F)(F)F)cc1 [Toltrazuril] | 105% and 104% | 103 | 107 | 109 | 99.7 | 101 | 105 | 104
CO[C@H]1[C@H](O)[C@@H](O)[C@@H](O)[C@H](O)[C@@H]1O [D-Pinitol] | 114% and 107% | 112 | 108 | 110 | 105 | 102 | 112 | 113
O=C(O)CCCc1c[nH]c2ccccc12 [3-Indolebutyric acid (IBA)] | 108% and 96.9% | 96.9 | 100 | 107 | 93.2 | 101 | 97.2 | 106
